Measured values as given in PubChem BioAssay AID485358 (National Center for Advancing Translational Sciences (NCATS), 2010).
The whole screen tested about 340,000 compounds, of which about 1,800 (0.53%) were called active. Only a selection was taken, and actives are over-represented in it overall. A number with no mark means an inactive call.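 The calls were made as follows: active = activation over 3 SD above normal in the single-dose calcium agonist read (cut at about 30% in these data); inactive = the rest.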

Target: D(2) dopamine receptor (Homo sapiens) (UniProt P14416)
Sequence (P14416 whole entry, looked up): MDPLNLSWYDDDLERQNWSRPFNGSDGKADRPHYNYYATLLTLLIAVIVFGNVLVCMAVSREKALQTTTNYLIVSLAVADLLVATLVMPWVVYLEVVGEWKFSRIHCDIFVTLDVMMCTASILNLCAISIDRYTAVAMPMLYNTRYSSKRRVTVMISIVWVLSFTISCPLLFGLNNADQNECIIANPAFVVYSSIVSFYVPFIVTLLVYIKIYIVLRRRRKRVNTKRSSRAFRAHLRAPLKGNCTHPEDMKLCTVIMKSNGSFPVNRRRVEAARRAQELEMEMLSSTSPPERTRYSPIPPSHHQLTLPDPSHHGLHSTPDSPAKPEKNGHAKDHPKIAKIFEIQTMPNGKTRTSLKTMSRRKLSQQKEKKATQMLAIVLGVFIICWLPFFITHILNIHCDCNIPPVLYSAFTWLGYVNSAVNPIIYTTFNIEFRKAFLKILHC
Experiment: HTS Assay for Allosteric Agonists of the Human D2 Dopamine Receptor: Primary Screen for Agonists; also: 0% is about no effect
Settings: HEK293 T-REx D2 cells, calcium flux agonist mode; at 2 µM; active compounds read high
Summary of the method: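 In this primary screen, compounds producing a positive calcium signal within 180 s of addition to tetracycline-induced, force-coupled HEK293 Trex D2 cells are flagged; cells are dye-loaded with a no-wash calcium kit beforehand.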

Row | SMILES | activation
1 | Cc1ccc(C)c(CN2C(=O)c3ccccc3S(=O)c3ccc(C(=O)N4CCOCC4)cc32)c1 (stereo not given) | 0.908%
2 | COc1ccc(CNC(=O)CSCc2nc(-c3ccccc3F)oc2C)cc1 | -0.228%
3 | O=C(c1ccc(Br)o1)N1CCN(CCOc2ccccc2)CC1 | 67.9% (active)
4 | Cc1ccc2c(=O)oc(N(C)C)nc2c1 | -0.369%
5 | O=C(c1ccc2c(c1)N(Cc1ccccc1)C(=O)c1ccccc1S2(=O)=O)N1CCCC1 | 1.63%
6 | O=C(CCN1CCN(C/C=C/c2ccccc2)CC1)Nc1ccccc1Cl | 76% (active)
7 | O=C(CN1CCN(S(=O)(=O)c2cc(Cl)ccc2Cl)CC1)c1ccc(O)c(O)c1 | 57.8% (active)
8 | Cc1nc2ccc(S(=O)(=O)NC(C(=O)NCc3ccccc3Cl)C(C)C)cc2s1 (stereo not given) | -0.364%
9 | CCOc1cc(/C=C(\C#N)c2nc(-c3cccs3)c(NC(C)=O)s2)ccc1O | 31.5% (active)
10 | O=C(c1ccc2ccccc2n1)N1CCN(c2ccccc2Cl)CC1 | 1.21%
11 | N#C/C(=C/c1ccc(N2CCCCC2)o1)C(=O)NCCc1c[nH]c2ccccc12 | 38.7% (active)
12 | Cc1cc(OC(C)C(=O)Nc2sc3c(c2C(N)=O)CCCC3)ccc1Cl (stereo not given) | -0.192%
13 | O=C(NCC(c1ccco1)S(=O)(=O)c1cccs1)c1ccc(F)cc1 (stereo not given) | 0.728%
14 | COc1cc(C(CCN2CCN(c3ccccc3)CC2)c2c(OC)cc(OC)c3ccc(=O)oc23)cc(OC)c1OC (stereo not given) | 25.6%
15 | CC1CCN(CC(O)COc2ccc(C(=O)c3ccccc3)cc2)CC1 (stereo not given) | -0.0837%
16 | CCN(CC)c1ccc(NC(=O)Cn2nc3c(cc2=O)CCCC3)c(C)c1 | -1.68%
17 | CCS(=O)(=O)N1CCC(C(=O)N2CCN(c3ccccc3)CC2)CC1 | 4.45%
18 | CCN(CCCNC(=O)c1ccc2c(c1)NC(=O)CN2C)c1cccc(C)c1 | 37.3% (active)
19 | O=C(CNS(=O)(=O)c1ccccc1)N1CCN(C(=O)c2ccco2)CC1 | 0.7%
20 | COc1cccc(OC)c1OCCN1CCN(C(=O)c2ccco2)CC1 | 87.8% (active)
21 | CCOCCCn1c(SCC(=O)Nc2ccc(CC)cc2)nc2ccccc2c1=O | 0.545%
22 | Cc1nc2c(c(=O)n1Cc1ccco1)c1nc3ccccc3nc1n2Cc1ccccc1 | -0.619%
23 | Cc1ccc(N2CCN(C(=O)CCc3c(C)nc4c(c3C)c(=O)n(C)c(=O)n4C)CC2)c(C)c1 | -0.245%
24 | Cc1ccc(C)c(N2CCN(Cc3nnc(-c4ccccc4)o3)CC2)c1 | 0.463%
25 | COc1ccc(OC)c(C(=O)c2coc3ccc(O)c(CN4CCOCC4)c23)c1 | 0.863%
26 | O=C(/C=C(O)/C=C/c1ccc(O)cc1)/C=C/c1ccc(O)cc1 | 57.4% (active)
27 | COc1cc(NC(=O)c2noc3c2CSc2ccccc2-3)cc(OC)c1OC | -0.598%
28 | O=C(CN1CCN(C/C=C/c2ccccc2)CC1)Nc1ccc(F)cc1F | 0.754%

Row | SMILES | activation
29 | CCCN(CCC)c1nc2c(C)cccn2c(=O)c1/C=C1/SC(=S)N(Cc2ccco2)C1=O | 9.37%
30 | CCN1CCN(c2ncnc3c2cnn3-c2ccc(C)c(C)c2)CC1 | 0.887%
31 | COc1ccc(C2=NC(c3ccncc3)=Nc3ccc(Br)cc3N2)cc1 | 2.06%
32 | O=C(COC(=O)CCc1ccc(S(=O)(=O)N2CCOCC2)cc1)Nc1cccc(Cl)c1 | 1.09%
33 | COC(=O)c1ccc(NC(=O)c2cnn(-c3ccc(Cl)cc3)c2C2CCN(C(=O)OC(C)(C)C)CC2)cc1 | -0.0655%
34 | O=C(CSc1nc2c(c(=O)[nH]1)CN(Cc1ccc3c(c1)OCO3)CC2)Nc1cc(F)ccc1F | 0.843%
35 | O=C(CC1NCCc2ccccc21)Nc1cccc(Cl)c1 (stereo not given) | 35.2% (active)
36 | Cc1cccc(-c2nnc(SCC(=O)N3CCCc4ccccc43)o2)c1 | -1.45%
37 | CCS(=O)(=O)N1CCC(N2CCN(c3ccccc3)CC2)CC1 | 68% (active)
38 | COc1ccc(CNC(=O)CCc2c(C)nn(-c3ccc(N4CCCC4)nn3)c2C)cc1 | -0.779%
39 | CCc1ccccc1NC(=O)Cc1ccc(NC(=O)N2CCCCc3ccccc32)cc1 | 0.173%
40 | COc1cc(NC(=O)c2nn(-c3ccc(C)cc3)c(=O)c3c2c2ccccc2n3C)cc(OC)c1OC | -0.5%
41 | Cn1ccc2cc(S(=O)(=O)N3CCCC(C(=O)NCc4ccccc4F)C3)ccc21 (stereo not given) | -0.715%
42 | Cc1ccc(F)cc1NC(=O)N1CCCN(c2ccc(C(F)(F)F)cn2)CC1 | 0.948%
43 | Cn1nnnc1SCCCNCc1ccc(Cl)cc1 | 0.973%
44 | O=S(=O)(c1cc(Cl)ccc1Cl)N1CCN(Cc2ccco2)CC1 | -1.47%
45 | CCCc1nc2c(c(=O)c3ccccc3n2C)c(=O)n1C1CCCCCC1 | 38.8% (active)
46 | CCOc1ccccc1N1CCN(C(=O)COc2ccc3c(C)cc(=O)oc3c2)CC1 | -0.577%
47 | CCOc1cc(-c2cc(-c3ccc(NC(C)=O)cc3)nc(N)c2C#N)ccc1O | 0.571%
48 | N#Cc1ccsc1NC(=O)CN1CCN(S(=O)(=O)c2cc(Cl)ccc2Cl)CC1 | 3.35%
49 | Cc1ccc(O)c(-c2cc(C(=O)NCc3ccccc3)[nH]n2)c1 | 0.766%
50 | COc1ccc(-n2c(=O)c3sc4ccccc4c3n(CC(=O)Nc3cccc(C)c3)c2=O)cc1 | 1.94%
51 | COc1ccccc1Cc1nc2ccccc2nc1SCC(=O)N1CCCc2ccccc21 | 1.06%
52 | O=C(NCCc1c[nH]c2ccccc12)C1CCN(Cc2ccc(Br)cc2)CC1 | -0.253%
53 | C=CCc1ccccc1OCC(O)CN1CCN(CCO)CC1 (stereo not given) | -1.83%
54 | COc1ccccc1NC(=O)CSc1oc(-c2ccco2)nc1S(=O)(=O)c1ccc(Br)cc1 | -0.604%
55 | COc1cc(C(=O)N2CCN(c3ccc(Nc4ccc(C)cc4)nn3)CC2)cc(OC)c1OC | -0.205%
